Data reported in the supplement of paper PMC6555819.

How the values were obtained:
Test in all cases: PBM binding z-score (relative to random genomic background probes); higher = stronger binding; sequences stand for … in GC…GCGATTGACAGCGTAGAATGAAGG
[1] = system: RARb homodimer (NR concentration 270 nM)
Method in brief: (§1)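 The probes on custom Agilent 4×180K protein-binding microarrays were double-stranded, with 34-nt variable regions bearing direct-repeat seeds, single-nucleotide variants, half-site ablations and random human genomic background sequences. Incubation lasted 1 h with ligand-free nuclear receptor dimers in PBS pH 7.4, 2% milk, 0.02% Triton X-100, 1 mM DTT, 0.2 mg/mL BSA and 0.4 mg/ml salmon testes DNA. Antibodies against each partner (one per run) detected bound dimers, and fluorescence scans were regression-normalized. Binding z-scores take the random background probes as reference.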

[2] = system: RARg:RXRa (NR concentration 270 nM, RXRa partner concentration 90 nM)
Method in brief: as §1

[3] = system: RARg homodimer (NR concentration 270 nM)
Method in brief: as §1

[4] = system: RXRa DBDmut IVT, anti-RXR (DBD mutation: RXRa K156A/R161A, NR concentration 90 nM)
Method in brief: as §1

[5] = system: RXRa homodimer (NR concentration 180 nM)
Method in brief: as §1

[6] = system: THRa:RXRa (NR concentration 90 nM, RXRa partner concentration 90 nM)
Method in brief: as §1

[7] = system: THRa homodimer (NR concentration 90 nM)
Method in brief: as §1

[8] = system: VDR homodimer (NR concentration 270 nM)
Method in brief: as §1

Row | Sequence | PBM binding z-score [1] | PBM binding z-score [2] | PBM binding z-score [3] | PBM binding z-score [4] | PBM binding z-score [5] | PBM binding z-score [6] | PBM binding z-score [7] | PBM binding z-score [8]
1 | TTACTAAGGTGAGCTGAGGTCGTTGATCCAACTC | 1.96 | 1.39 | 1.38 | 0.464 | 1.52 | 4.79 | 2.51 | 2.32
2 | AGAATGAGGGTACCAAAGATCAGGGAAACGCTTG | 0.0111 | 0.44 | 0.506 | 0.104 | 0.821 | 0.502 | -0.667 | -0.0915
3 | CAAACTAGGTCACAGAGGTCTAAGTCCGTGCGTA | 3.5 | 4.44 | 4.87 | 1.85 | 3.76 | 3.54 | 1.82 | 1.87
4 | TCATATAGGTAATACAGGTGATAGTCGGCATCTA | 0.0336 | 0.618 | 0.526 | 1.57 | 0.945 | 0.371 | 0.0861 | -0.0181
5 | AGAATGAGGTTATACGTAGAGCAGGGAAGAAAGT | 0.854 | 1.69 | 0.941 | 1.58 | 2.1 | 2.19 | 0.488 | 0.731
6 | CCTACTGGGCCAAAAAGGTTATTGATGCCGATAA | 1.36 | 0.788 | 0.644 | -0.387 | 1.03 | 0.617 | -0.462 | 0.00157
7 | GATACAGGGTCAGCTAGAGGCCAGAATATGGAAA | 3.01 | 6.5 | 4.78 | 1.32 | 4.12 | 3.04 | 0.498 | 1
8 | CAAACTAGGTCAAGATCAAAGTCGGTTTGTGCCA | 2.77 | 3.45 | 4.74 | 1.66 | 2.69 | 2.75 | 0.747 | 0.787
9 | CGTCCAAGGTCAAAGGCCAGTGAAGAGATGACGG | 4.03 | 6.17 | 6.72 | 3.33 | 6.48 | 3.82 | 1.82 | 3.32
10 | CTACCACGGTGAACAAGGTCGTTGATTACTATTC | 1.3 | 0.591 | 0.651 | 1.04 | 0.823 | 1.93 | 1.4 | 2.12
11 | ACAGACAGGTGTTGAAGGTAACTCAGGCTATCAT | -0.0362 | -0.0194 | 0.114 | -0.19 | 0.0702 | 0.786 | 0.073 | -0.587
12 | GCTCGGAGAACAAGGTCAGAGCTTTGTCCGTAGA | 2.36 | 2.39 | 2.24 | 0.418 | 2.16 | 2.58 | 0.95 | 0.151
13 | TCATCTAGGTAAAAGGTGAAAGTCGGTGTGGTAA | 2.04 | 1.82 | 0.925 | 1.24 | 2.84 | 1.99 | 0.446 | 0.293
14 | GTAGACAGGTGAAACGCAGGTAACTCAGGGTGGC | 0.348 | 0.896 | 0.286 | -0.661 | 0.743 | 1.43 | -0.349 | -0.271
15 | TCGAGTACGTTAGTCGGGGCATTCAGCCAACATA | 0.0909 | -0.237 | -0.247 | 3.19 | -0.238 | -0.142 | -0.507 | 1.51
16 | GCTTCTAGGTCAGGTTGGTCAGCTAACGGGTACG | 2.86 | 2.88 | 3.68 | 0.783 | 1.08 | 2.47 | 1.63 | 0.679
17 | TAGCCTAGGTCATTGGGACAGTATAGTACGCATC | 2.92 | 3.97 | 4.51 | 1.52 | 3.13 | 2.95 | 1.14 | 1.44
18 | CGTCCAAGGTCAGCAGGTCAGCGAAAGCGACGTG | 5.14 | 6.69 | 7.16 | 2.52 | 5.67 | 4.07 | 2.74 | 1.83
19 | GCTATTAGTTGAAAGTGCAACCGAATGATTCTCG | 0.667 | 0.42 | 0.38 | 1.14 | 0.575 | 0.147 | -0.293 | 0.388
20 | TAGCCTTGGTCATTCAGGGGCCAGTATAGAAAGC | 1.09 | 2.02 | 0.792 | -0.76 | 0.416 | 0.75 | -0.852 | -0.456
21 | CCTAGCAGGCCAGGGTCATTCAAGCATTTCGCTT | 2.54 | 2.93 | 1.89 | 1.62 | 3.35 | 2.93 | 0.719 | 2.77
22 | CGAACTAGGTCAGAACAGGACACTGAAGGATGAT | 2.12 | 2.35 | 3.35 | 0.629 | 1.37 | 4.03 | 0.473 | 0.123
23 | TCTTGTAGATTAATAGAGGTTAAGAAAGTGCGCT | 1.51 | 0.95 | 0.856 | 1.23 | 1.66 | 1.81 | -0.0934 | 0.699
24 | ATCTCTAGTTAAGACTCAGTTCAGTGAAGAACGC | 0.624 | 0.145 | 0.575 | 0.575 | 0.126 | 0.594 | 0.6 | 1.67
25 | CCTACTGAGCCACGAAAGGTCATTGATTCAGTGA | 4.59 | 4.56 | 4.22 | 1.03 | 5.47 | 3.41 | 1.23 | 2.9
26 | CGTCCAAGGTCAAAGCTAGGTCAGTGAAAGCATT | 5.03 | 7.9 | 7.36 | 4.1 | 6.47 | 4.57 | 2.86 | 3.7
27 | CGTCCAAGGTCAATGCTTGGTCAGTGAAAGCATT | 4.25 | 6.01 | 6.27 | 3.51 | 4.89 | 3.82 | 2.24 | 2.49
28 | CGAACTAGGTCATTGACAGGACAGTAAATAGTAA | 2.73 | 4.76 | 4.54 | 2.6 | 2.84 | 2.74 | 0.723 | 1.03
29 | ATATGTAGGTTACATCCGGGTCATTGAGGCTATG | 3 | 3.72 | 2.07 | 1.25 | 3.12 | 3.92 | 2.69 | 2.7
